Experimental data published in PubChem BioAssay (NCATS).
Where “and” joins values, the source holds several entries; their conditions need not be identical. Identical values can stand only once. Inconclusive results are not listed. Entries that show only a call come without a potency. Calls of active or inactive are those of the source. Unless noted, the call rests on the fitted dose curve.

Columns and labels:
[1] = target: Glucocorticoid receptor (Homo sapiens) (UniProt P04150); experiment: qHTS assay for small molecule antagonists of glucocorticoid receptor signaling (AID 588533; active means well fitted inhibition curve with a large enough effect in the signal ratio, with a control signal flat, not every such curve was filed as active; the % refers to the signal ratio;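 further: cells stimulated with 2 nM dexamethasone as agonist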)
Sequence of Glucocorticoid receptor (Homo sapiens) (P04150 whole entry, looked up): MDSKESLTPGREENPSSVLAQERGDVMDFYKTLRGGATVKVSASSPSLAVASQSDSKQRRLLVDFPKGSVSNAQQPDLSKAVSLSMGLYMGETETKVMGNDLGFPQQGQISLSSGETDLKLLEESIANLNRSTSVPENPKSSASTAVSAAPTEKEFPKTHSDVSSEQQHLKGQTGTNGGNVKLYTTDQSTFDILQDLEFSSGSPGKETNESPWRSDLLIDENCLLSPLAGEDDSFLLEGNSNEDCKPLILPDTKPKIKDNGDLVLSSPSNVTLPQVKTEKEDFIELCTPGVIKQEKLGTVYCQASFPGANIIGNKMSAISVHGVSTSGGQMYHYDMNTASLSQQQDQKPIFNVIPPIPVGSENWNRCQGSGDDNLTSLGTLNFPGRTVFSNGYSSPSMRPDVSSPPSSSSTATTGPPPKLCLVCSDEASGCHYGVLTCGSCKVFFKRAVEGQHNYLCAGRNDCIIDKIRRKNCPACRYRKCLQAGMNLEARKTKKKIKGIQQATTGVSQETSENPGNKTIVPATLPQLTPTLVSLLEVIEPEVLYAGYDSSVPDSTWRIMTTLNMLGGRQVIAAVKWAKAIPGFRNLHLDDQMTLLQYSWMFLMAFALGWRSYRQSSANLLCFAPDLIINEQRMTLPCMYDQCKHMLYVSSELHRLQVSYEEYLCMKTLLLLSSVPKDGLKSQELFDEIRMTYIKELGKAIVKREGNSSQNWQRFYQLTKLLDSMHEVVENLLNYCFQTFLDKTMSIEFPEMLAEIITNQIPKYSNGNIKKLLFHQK
Outline: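 Antagonist-mode qHTS: compound titrations added to GRE-bla HeLa cells, then dexamethasone 2 nM final; 18 h, 37 C. CCF4 FRET fluorescence normalized to dexamethasone and DMSO; IC50 from Hill fit.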

[2] = qHTS assay for small molecule antagonists of peroxisome proliferator-activated receptor delta signaling (AID 588535; active means well fitted inhibition curve with a large enough effect in the signal ratio, with a control signal flat, not every such curve was filed as active; the % refers to the signal ratio;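 on max response: cells co-treated with a PPAR-delta agonist as stimulator during compound exposure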); conditions: HEK293T PPARd-UAS-bla, beta-lactamase FRET ratio, 18 h; 460 nm channel
Outline: (§1)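 Reporter: UAS-bla under PPAR-delta response element, HEK293T host. Medium: 2% charcoal/dextran FBS. Dosing: titration, 18 hrs, 37 C. Detection: CCF4, 2 hrs RT, 405 ex/460 and 530 em.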

[3] = target: Peroxisome proliferator-activated receptor delta (Homo sapiens) (UniProt Q03181); experiment: as above
Sequence of Peroxisome proliferator-activated receptor delta (Homo sapiens) (Q03181 whole entry, looked up): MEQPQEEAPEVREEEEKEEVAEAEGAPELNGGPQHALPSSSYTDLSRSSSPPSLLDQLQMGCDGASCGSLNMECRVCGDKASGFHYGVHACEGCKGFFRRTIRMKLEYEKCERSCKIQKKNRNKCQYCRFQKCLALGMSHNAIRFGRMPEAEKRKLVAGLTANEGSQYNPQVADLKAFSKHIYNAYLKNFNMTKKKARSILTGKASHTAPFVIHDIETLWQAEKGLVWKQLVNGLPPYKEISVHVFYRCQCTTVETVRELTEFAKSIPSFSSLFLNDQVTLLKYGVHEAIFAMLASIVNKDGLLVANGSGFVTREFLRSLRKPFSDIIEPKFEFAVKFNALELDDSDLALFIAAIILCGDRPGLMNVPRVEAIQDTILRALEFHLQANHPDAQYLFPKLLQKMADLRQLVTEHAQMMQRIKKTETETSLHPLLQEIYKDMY
Outline: as §1

[4] = target: Vitamin D3 receptor (Homo sapiens) (UniProt P11473); experiment: qHTS assay for small molecule antagonists of vitamin D receptor signaling (AID 588541);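 further: receptor activated by calcitriol during compound treatment; series mostly up to about 77 µM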
Sequence of Vitamin D3 receptor (Homo sapiens) (P11473 whole entry, looked up): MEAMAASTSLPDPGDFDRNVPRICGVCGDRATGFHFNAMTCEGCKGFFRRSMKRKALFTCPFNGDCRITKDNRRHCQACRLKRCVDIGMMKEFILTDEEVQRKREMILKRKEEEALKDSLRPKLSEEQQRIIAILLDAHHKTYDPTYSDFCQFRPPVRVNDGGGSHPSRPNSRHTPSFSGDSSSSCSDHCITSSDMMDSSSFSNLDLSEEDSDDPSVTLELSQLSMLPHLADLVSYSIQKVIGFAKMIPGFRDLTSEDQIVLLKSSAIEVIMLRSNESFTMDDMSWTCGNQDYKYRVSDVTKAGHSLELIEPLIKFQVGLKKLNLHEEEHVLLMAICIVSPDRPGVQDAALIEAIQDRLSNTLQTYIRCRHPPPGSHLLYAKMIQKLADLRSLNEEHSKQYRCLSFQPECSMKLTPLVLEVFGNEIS
Outline: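 VDR-UAS-bla HEK293T cells (2000/well, 2% charcoal-stripped FBS) were treated with titrated compounds plus 1-alpha,25-dihydroxyvitamin D3 (50 nM or 3 nM final) for 16 h at 37 C. CCF4 beta-lactamase fluorescence was read; Hill fits gave IC50.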

[5] = qHTS assay for small molecule agonists of retinoid X receptor alpha signaling (AID 588544); conditions: HEK293T RXRa-UAS-bla, beta-lactamase reporter, 18 h; 530 nm emission
[6] = target: Retinoic acid receptor RXR-alpha (Homo sapiens) (UniProt P19793); experiment: as above
Sequence of Retinoic acid receptor RXR-alpha (Homo sapiens) (P19793 whole entry, looked up): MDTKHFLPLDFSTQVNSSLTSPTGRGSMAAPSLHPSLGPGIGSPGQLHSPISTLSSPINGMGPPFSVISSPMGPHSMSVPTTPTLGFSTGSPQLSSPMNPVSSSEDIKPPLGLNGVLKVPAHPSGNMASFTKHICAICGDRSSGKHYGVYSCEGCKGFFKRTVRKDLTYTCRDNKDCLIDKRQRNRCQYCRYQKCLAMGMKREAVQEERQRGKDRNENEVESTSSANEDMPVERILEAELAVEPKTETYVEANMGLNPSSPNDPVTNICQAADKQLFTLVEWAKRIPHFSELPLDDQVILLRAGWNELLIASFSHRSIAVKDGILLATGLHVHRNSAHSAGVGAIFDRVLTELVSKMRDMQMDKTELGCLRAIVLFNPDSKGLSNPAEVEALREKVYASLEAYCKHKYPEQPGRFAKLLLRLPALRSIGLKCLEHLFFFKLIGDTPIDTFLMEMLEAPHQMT

[7] = target: Thyroid hormone receptor beta (Homo sapiens) (UniProt P10828); experiment: qHTS assay for small molecule agonists of thyroid hormone receptor beta signaling (AID 588545)
Sequence of Thyroid hormone receptor beta (Homo sapiens) (P10828 whole entry, looked up): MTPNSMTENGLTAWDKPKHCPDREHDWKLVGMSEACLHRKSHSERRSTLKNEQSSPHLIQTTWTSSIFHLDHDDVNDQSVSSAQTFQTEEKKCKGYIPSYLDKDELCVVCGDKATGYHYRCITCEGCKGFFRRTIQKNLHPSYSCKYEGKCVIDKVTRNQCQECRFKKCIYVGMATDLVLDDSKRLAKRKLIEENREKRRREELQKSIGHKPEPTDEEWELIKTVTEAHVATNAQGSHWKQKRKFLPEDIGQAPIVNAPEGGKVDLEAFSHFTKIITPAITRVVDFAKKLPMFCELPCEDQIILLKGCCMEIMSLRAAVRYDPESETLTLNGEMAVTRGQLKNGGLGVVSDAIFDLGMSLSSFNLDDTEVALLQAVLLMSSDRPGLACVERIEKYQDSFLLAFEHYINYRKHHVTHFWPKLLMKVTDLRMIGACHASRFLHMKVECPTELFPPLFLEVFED
Outline: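 TR-UAS-bla-GripTite HEK 293 cells in medium with 2% charcoal/dextran FBS, 0.1 mM NEAA and 1 mM sodium pyruvate were treated with titrated compounds for 18 hrs at 37 C. Beta-lactamase reporter was read with CCF4 dye (ex 405, em 460/530 nm); EC50 from Hill fits.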

[8] = qHTS assay for small molecule antagonists of retinoid X receptor alpha signaling (AID 588546; active means well fitted inhibition curve with a large enough effect in the signal ratio, with a control signal flat, not every such curve was filed as active; the % refers to the signal ratio;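 further: cells stimulated with 9-cis-retinoic acid as agonist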); conditions: HEK293T RXRa-UAS-bla, beta-lactamase ratio, antagonist mode; measured here: W530 green channel, cytotoxicity proxy
Outline: (§2)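 Beta-lactamase reporter inhibition, read as CCF4 fluorescence ratio (ex 405, em 460/530 nm) after 2 h at RT. HEK293T UAS-bla cells, 2500/well, were stimulated with 9-cis-RA at 500 or 100 nM final alongside test compound for 18 h at 37 C.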

[9] = target: Retinoic acid receptor RXR-alpha (Homo sapiens) (UniProt P19793); experiment: as above; conditions: HEK293T RXRa-UAS-bla, beta-lactamase ratio, antagonist mode
Outline: as §2

[10] = target: Thyroid hormone receptor beta (Homo sapiens) (UniProt P10828); experiment: qHTS assay for small molecule antagonists of thyroid hormone receptor beta signaling (AID 588547; active means well fitted inhibition curve with a large enough effect in the signal ratio, with a control signal flat, not every such curve was filed as active; the % refers to the signal ratio;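 further: cells stimulated with 0.4 nM T3 agonist during compound exposure; series mostly up to about 77 µM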); conditions: TR-UAS-bla HEK293, beta-lactamase ratio, antagonist mode, 18 h
Outline: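 TR-UAS-bla GripTite HEK293 cells in 2% charcoal/dextran FBS medium were preincubated 4 h at 37 C, given compound (0.59 nM to 92 uM) plus 0.4 nM T3 (final) for 18 h, then CCF4 for 2 h at RT; Hill fit gave IC50.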

[11] = qHTS assay for small molecule agonists of the antioxidant response element (ARE) signaling pathway (AID 651741; active means well fitted activation curve with a large enough effect in the signal ratio; the % refers to the signal ratio)
Outline: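 Compounds in DMSO are pinned onto HepG2 ARE-bla cells (2,000/well) that were preincubated 5 h; plates stay 16 h at 37 C, then beta-lactamase activity is detected with LiveBLAzer B/G substrate by fluorescence.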

[12] = qHTS assay for small molecule activators of the p53 signaling pathway (AID 651743; active means well fitted activation curve with a large enough effect in the signal ratio, not every such curve was filed as active; the % refers to the signal ratio; further: series mostly up to about 92 µM); conditions: HCT-116 p53RE-bla, beta-lactamase FRET ratio, 16 h; stronger effect = higher value
Outline: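 Cell-based beta-lactamase reporter (p53 response elements, HCT-116 background). After a 5-hour preincubation, cells received compound for 16 hours at 37 C; substrate development ran 2 hours at room temperature.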

[13] = qHTS assay for small molecule activators of the nuclear factor-kappa B (NF-kB) signaling pathway (AID 651749; active means well fitted activation curve with a large enough effect in the signal ratio; the % refers to the signal ratio; further: series mostly up to about 77 µM); conditions: NF-kB-bla ME-180 cells, beta-lactamase FRET ratio, 16 h; stronger effect = higher value
Outline: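 Screening used 2,000 ME-180 reporter cells per well exposed to pinned compound (23 nL) or DMSO; after 16 hr at 37C, beta-lactamase expression under NF-kB control was assessed through FRET.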

[14] = target: Peroxisome proliferator-activated receptor gamma (Homo sapiens) (UniProt P37231); experiment: qHTS assay for small molecule agonists of peroxisome proliferator-activated receptor gamma signaling (AID 588536; active means well fitted curve in the direction sought with a large enough effect in the signal ratio, with a control signal flat, not every such curve was filed as active; the % refers to the signal ratio)
Sequence of Peroxisome proliferator-activated receptor gamma (Homo sapiens) (P37231 whole entry, looked up): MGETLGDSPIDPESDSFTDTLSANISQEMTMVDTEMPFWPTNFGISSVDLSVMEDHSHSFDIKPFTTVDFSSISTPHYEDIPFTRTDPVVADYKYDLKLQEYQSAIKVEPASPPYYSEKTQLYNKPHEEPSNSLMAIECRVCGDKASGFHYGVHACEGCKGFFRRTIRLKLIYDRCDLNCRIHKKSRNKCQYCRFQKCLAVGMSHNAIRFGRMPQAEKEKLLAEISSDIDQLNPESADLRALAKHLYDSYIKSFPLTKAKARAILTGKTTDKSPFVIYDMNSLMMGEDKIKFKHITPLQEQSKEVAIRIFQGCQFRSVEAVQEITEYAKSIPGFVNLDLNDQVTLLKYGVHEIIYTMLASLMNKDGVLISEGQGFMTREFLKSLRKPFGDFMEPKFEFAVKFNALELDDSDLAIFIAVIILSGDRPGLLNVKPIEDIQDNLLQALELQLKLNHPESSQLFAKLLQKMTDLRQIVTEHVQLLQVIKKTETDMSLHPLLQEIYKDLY
Outline: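 Ratiometric blue/green fluorescence (405 nm excitation; 460 and 530 nm emission) from CCF4-loaded HEK293 reporter cells serves as signal. Exposure to test compounds lasts 16 h at 37 C in medium containing 1% charcoal/dextran-treated serum.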

[15] = target: Peroxisome proliferator-activated receptor gamma (Homo sapiens) (UniProt P37231); experiment: qHTS assay for small molecule antagonists of peroxisome proliferator-activated receptor gamma signaling (AID 588537; active means well fitted inhibition curve with a large enough effect in the signal ratio, with a control signal flat, not every such curve was filed as active; the % refers to the signal ratio;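 further: reporter cells co-stimulated with 50 nM rosiglitazone agonist during compound treatment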)
Outline: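 We seeded GeneBLAzer HEK293 reporter cells at 3000 per well, allowed 6-6.5 h attachment at 37 C, then co-treated with test compound titrations and 50 nM rosiglitazone overnight (16 h). Inhibition was quantified from 460/530 nm emission ratios.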

[16] = target: Vitamin D3 receptor (Homo sapiens) (UniProt P11473); experiment: qHTS assay for small molecule agonists of vitamin D receptor signaling (AID 588543)
Outline: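 GeneBLAzer VDR-UAS-bla HEK293T cells in 2% charcoal-stripped FBS medium were dosed with compound titrations for 16 h at 37 °C; CCF4 β-lactamase readout (405 nm ex, 460/530 nm em). EC50 and efficacy from Hill fits, normalized to 50 nM calcitriol (100%) and DMSO (0%).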

[17] = target: Voltage-gated inwardly rectifying potassium channel KCNH2 (Homo sapiens) (UniProt Q12809); experiment: qHTS Assay for Small Molecule Inhibitors of the Human hERG Channel Activity (AID 588834; active means well fitted inhibition curve with a large enough effect;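 further: top concentration of the series differs between compounds; lower thallium flux fluorescence means stronger hERG block; nearly all actives have a fitted effect of over 50% in size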)
Sequence of Voltage-gated inwardly rectifying potassium channel KCNH2 (Homo sapiens) (Q12809 whole entry, looked up): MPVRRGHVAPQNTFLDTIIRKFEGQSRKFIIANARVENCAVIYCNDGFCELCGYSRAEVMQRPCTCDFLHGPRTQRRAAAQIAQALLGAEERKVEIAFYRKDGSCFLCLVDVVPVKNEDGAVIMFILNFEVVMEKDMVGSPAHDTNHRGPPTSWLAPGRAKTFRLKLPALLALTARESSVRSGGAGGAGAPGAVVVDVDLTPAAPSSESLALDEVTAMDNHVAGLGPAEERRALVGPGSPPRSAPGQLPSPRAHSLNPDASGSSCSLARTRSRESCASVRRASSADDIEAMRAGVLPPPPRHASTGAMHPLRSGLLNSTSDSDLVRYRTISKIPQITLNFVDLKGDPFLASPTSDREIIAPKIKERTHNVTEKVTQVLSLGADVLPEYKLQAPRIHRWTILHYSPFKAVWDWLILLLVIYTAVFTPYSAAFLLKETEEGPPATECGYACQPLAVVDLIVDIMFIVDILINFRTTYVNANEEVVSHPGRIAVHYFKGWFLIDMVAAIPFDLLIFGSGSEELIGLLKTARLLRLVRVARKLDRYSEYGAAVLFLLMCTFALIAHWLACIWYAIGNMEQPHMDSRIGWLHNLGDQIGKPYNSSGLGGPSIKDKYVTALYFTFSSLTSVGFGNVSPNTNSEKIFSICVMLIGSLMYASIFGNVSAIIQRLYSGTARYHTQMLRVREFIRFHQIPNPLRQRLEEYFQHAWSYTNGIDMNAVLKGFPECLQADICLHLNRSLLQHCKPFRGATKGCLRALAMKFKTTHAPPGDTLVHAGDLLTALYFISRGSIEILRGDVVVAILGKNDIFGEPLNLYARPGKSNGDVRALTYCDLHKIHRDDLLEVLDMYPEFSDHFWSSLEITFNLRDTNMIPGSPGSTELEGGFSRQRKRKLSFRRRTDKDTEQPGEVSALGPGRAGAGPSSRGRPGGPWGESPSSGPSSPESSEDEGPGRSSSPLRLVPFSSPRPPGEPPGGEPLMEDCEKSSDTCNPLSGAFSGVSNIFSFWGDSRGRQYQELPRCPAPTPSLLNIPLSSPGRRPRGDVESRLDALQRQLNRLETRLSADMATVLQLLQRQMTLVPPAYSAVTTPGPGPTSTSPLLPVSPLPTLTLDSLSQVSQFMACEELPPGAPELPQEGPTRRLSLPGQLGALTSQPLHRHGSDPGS
Outline: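 U2OS cells transduced with hERG via BacMam (MOI ~100), plated 2000/well, loaded with FluxOR thallium dye, compound ~10 min, then stimulation buffer; fluorescence decrease read kinetically; AC50 from Hill fits.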

[18] = target: Glucocorticoid receptor (Homo sapiens) (UniProt P04150); experiment: qHTS assay for small molecule agonists of glucocorticoid receptor signaling (AID 588532; active means well fitted curve in the direction sought with a large enough effect in the signal ratio, with a control signal flat; the % refers to the signal ratio); conditions: HeLa MMTV-bla, beta-lactamase ratio, agonist, 18 h; stronger effect = higher value; percent of dexamethasone control, DMSO zero
Outline: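 Stimulation of a glucocorticoid response element-driven beta-lactamase gene was measured in HeLa cells. Responses were scaled between DMSO basal and 0.1 uM dexamethasone, then fitted for half-maximal stimulation.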

Compound | outcome [1] | max response [2] [%] | Potency [3] | outcome [4] | max response [5] [%] | outcome [6] | outcome [7] | max response [8] [%] | max response [9] | activity change % (negative = inhibition) [10] | Potency [11] | activation [12] | activation [13] | outcome [14] | outcome [15] | outcome [16] | Potency [17] | activation [18]
c1ccc2c(c1)Oc1ccccc1S2 | inactive | 19.7 | inactive | inactive | -9.36 | inactive | inactive | -7.12 | 5.17% (inactive) | -3.93% (inactive) | inactive | 0.189% (inactive) | -0.203% (inactive) |  |  |  |  | 
C=CCCCC | inactive | 22.6 |  | inactive | -12.2 | inactive | inactive | -3.19 | -7.65% (inactive) | 9.97% (inactive) | inactive | 0.701% (inactive) | 0.582% (inactive) | inactive | inactive | inactive | inactive | 
CC(C)C=O | inactive | -3.06 | inactive | inactive | 3.23 | inactive | inactive | -14.5 | 8.49% (inactive) | -10% (inactive) | inactive | 0.787% (inactive) | -1.3% (inactive) | inactive |  | inactive | inactive | 
NS(=O)(=O)O | inactive | -9.24 |  | inactive | 0.843 | inactive | inactive | 1.78 | 17% (inactive) | -4.41% (inactive) | inactive | -0.9% (inactive) |  | inactive | inactive | inactive | inactive | 
Cc1ccccc1C=O | inactive |  |  | inactive | -10.4 | inactive | inactive | 9.24 | 9.95% (inactive) | 20.8% (inactive) |  | 3.12% (inactive) |  | inactive |  | inactive | inactive | 
O=Cc1ccccc1Cl | inactive |  |  | inactive | -11.2 | inactive | inactive | 3.56 | 26.5% (inactive) | 5% (inactive) | inactive |  | -1.13% (inactive) | inactive | inactive |  | inactive | 
Cc1ccc([N+](=O)[O-])c(N)c1 | inactive | -3.65 | inactive | inactive | 3 | inactive | inactive | -20.5 | -4.21% (inactive) | -0.142% (inactive) |  | -3.31% (inactive) | -0.448% (inactive) | inactive |  | inactive | inactive | 
CC(C)(O)CCC(C)(C)O | inactive |  |  | inactive | -8.68 | inactive | inactive | -5.49 | 1.42% (inactive) | 4.09% (inactive) |  | -3.36% (inactive) |  | inactive | inactive |  | inactive | 
CC(=O)c1ccc([N+](=O)[O-])cc1 | inactive | 10.4 | inactive | inactive | -7.91 | inactive | inactive | 4.7 | 1.74% (inactive) | -0.995% (inactive) |  |  | 0.321% (inactive) | inactive |  |  | inactive | 
OC/C(Br)=C(\Br)CO | inactive |  |  | inactive | -4.05 | inactive | inactive | -2.68 | -0.311% (inactive) | -11.8% (inactive) |  |  | 0.22% (inactive) | inactive |  |  | inactive | 
NC(=O)c1cccc([N+](=O)[O-])c1 | inactive | -10.1 | inactive |  | 2.13 | inactive | inactive | -10.9 | -6.67% (inactive) | 12.3% (inactive) |  | 8.78% (inactive) |  | inactive | inactive |  | inactive | 
Nc1ccccc1[N+](=O)[O-] | inactive | 35.9 | inactive |  | -4.62 | inactive |  | 1.56 | -0.391% (inactive) | -6.45% (inactive) | inactive | -3.02% (inactive) | 0.892% (inactive) | inactive | inactive |  |  | 
CC(=O)c1nccs1 | inactive | -6.53 | inactive | inactive | 4.76 | inactive | inactive | -5.53 | -9.7% (inactive) | 1.64% (inactive) | inactive | -4.02% (inactive) |  | inactive |  | inactive | inactive | 
Cc1ccc(Br)cc1 | inactive | 4.44 | inactive | inactive | 5.91 | inactive | inactive | 1.18 | -0.837% (inactive) | -9.28% (inactive) | inactive |  |  | inactive | inactive | inactive | inactive | 
CC(=O)c1cc(C)oc1C | inactive | -4.12 |  | inactive | -2.61 | inactive | inactive | 4.07 | 0.525% (inactive) | -4.91% (inactive) | inactive | -2.3% (inactive) | -0.373% (inactive) | inactive |  | inactive | inactive | 
S=C([S-])NCCNC(=S)[S-].[Zn+2] | inactive |  |  |  |  |  | inactive |  |  | 6.23% (inactive) and -0.322% (inactive) |  |  |  | inactive |  | inactive |  | 
C[C@@H]1CC2(OC[C@]3(C)O[C@H]23)O[C@H]2C[C@@]3(C)[C@@H]4CC[C@H]5C(C)(C)C(O[C@@H]6OC[C@@H](O)[C@H](O)[C@H]6O)CC[C@@]56C[C@@]46CC[C@]3(C)[C@@H]12 (some centres not stated) |  |  |  |  |  |  | inactive |  |  | 4.18% (inactive) |  | -7.18% (inactive) | -1.67% (inactive) |  |  |  | inactive | -8.99% (inactive)
Nc1ccc([N+](=O)[O-])c(N)c1 | inactive |  |  | inactive | -12.6 | inactive | inactive | -1.48 | -8.62% (inactive) | -0.546% (inactive) |  | -5.74% (inactive) | 0.47% (inactive) | inactive | inactive | inactive | inactive | 
